The results in this text go back to PubChem BioAssay (NCI).

About 83,000 compounds went through this panel and 20% of them were active in at least one assay; those are over-represented in the sample as a whole.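 A percent growth of 40 corresponds to 60% growth inhibition; 0 means no net growth; -100 means all cells died. Active threshold: below 10.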 Unmarked numbers belong to inactive results. Activity calls are given as the source filed them.

Holding throughout (assay): NCI-60 one-dose screen, 48 h (100 = growth as untreated, 0 = no growth, -100 = all killed)
One assay has as its system SK-MEL-2 melanoma. The note with it: 10 µM unless noted.
Another assay has as its system EKVX NSCLC. The note with it: 10 µM unless noted.
For a further assay, the system named is SN12C renal. The note with it: 10 µM unless noted.
Another assay deals with UO-31 renal. The note with it: 10 µM unless noted.
A further assay has as its system TK-10 renal. The note with it: 10 µM unless noted.
The test system of another assay is ACHN renal. The note with it: 10 µM unless noted.
A further assay deals with CAKI-1 renal. The note with it: 10 µM unless noted.
Another assay relates to A498 renal. The note with it: 10 µM.
In a further assay the test system is HL-60(TB) leukemia. The note with it: 10 µM unless noted.
In another assay the test system is CCRF-CEM leukemia. The note with it: 10 µM unless noted.
A further assay has as its system MOLT-4 leukemia. The note with it: 10 µM unless noted.
A further assay relates to SR leukemia. The note with it: 10 µM unless noted.
For the next assay, the system named is RPMI-8226 leukemia. The note with it: 10 µM unless noted.
In another assay the test system is OVCAR-8 ovarian. The note with it: 10 µM unless noted.
In another assay the test system is OVCAR-5 ovarian. The note with it: 10 µM unless noted.
For the next assay, the system named is OVCAR-4 ovarian. The note with it: 10 µM unless noted.
The subject of a further assay is SK-OV-3 ovarian. The note with it: 10 µM unless noted.
The test system of a further assay is IGROV1 ovarian. The note with it: 10 µM unless noted.
Another assay has as its system OVCAR-3 ovarian. The note with it: 10 µM unless noted.
Another assay deals with HS 578T breast. The note with it: 10 µM unless noted.

In the case of `O=C1C(=Cc2cn(Cc3ccccc3)c3ccccc23)C(=O)N(Cc2ccccc2)C(=O)N1Cc1ccccc1`, the growth in the assay with SK-MEL-2 melanoma is 83.9%; with EKVX NSCLC, 97.5%; in the assay on SN12C renal it was 101%; in the assay with UO-31 renal it was 73.3%; in the assay with TK-10 renal, 40.7%; in the assay with ACHN renal, 86.2%. Moreover, the growth was 94.6% with CAKI-1 renal; -95.7% (active) with A498 renal; 96.4% in the assay on HL-60(TB) leukemia; 118% with CCRF-CEM leukemia; 95.2% with MOLT-4 leukemia; 87.2% in the assay on SR leukemia. For the same molecule, the growth in the assay on RPMI-8226 leukemia was 93.2%; in the assay with OVCAR-8 ovarian it was 83.5%; with OVCAR-5 ovarian it was -7.28% (active); in the assay on OVCAR-4 ovarian, 57.3%; with SK-OV-3 ovarian, 47.7%; in the assay on IGROV1 ovarian, 75.8%. The growth with OVCAR-3 ovarian was 97.7%; in the assay with HS 578T breast it was 90.7%.
As for `COC(C(=O)[C@@H](O)[C@@H](C)O)[C@@H]1Cc2cc3cc(O[C@H]4C[C@@H](O[C@H]5C[C@@H](O)[C@H](O)C(C)O5)[C@H](O)C(C)O4)c(C)c(O)c3c(O)c2C(=O)[C@H]1O[C@H]1C[C@@H](O[C@H]2C[C@@H](O[C@H]3C[C@@H](O)[C@@H](O)C(C)O3)[C@@H](O)C(C)O2)[C@H](O)C(C)O1` (stereo not given in full), the growth in the assay with SK-MEL-2 melanoma is -61.3% (active); with EKVX NSCLC, 24.4%; in the assay on SN12C renal it was 7.47% (active); in the assay on UO-31 renal, -3.24% (active); in the assay on TK-10 renal, 12.1%; with ACHN renal it was 0.535% (active). Moreover, the growth was 12.6% with CAKI-1 renal; -39.9% (active) with A498 renal; 30.5% in the assay on HL-60(TB) leukemia; 29.4% in the assay on CCRF-CEM leukemia; 23.9% in the assay on MOLT-4 leukemia; 14.3% with SR leukemia. Also, the growth in the assay with RPMI-8226 leukemia was 9.15% (active); in the assay on OVCAR-8 ovarian it was 2.92% (active); in the assay on OVCAR-5 ovarian it was 13.7%; in the assay on OVCAR-4 ovarian, 25.2%; in the assay on SK-OV-3 ovarian it was 25.5%; with IGROV1 ovarian, 18.2%. The growth in the assay on OVCAR-3 ovarian was 4.91% (active); with HS 578T breast it was 14.5%.
As to `O=P(Oc1ccc(Cl)cc1)(N1CC1)N1CC1`, the growth is 102% in the assay on SK-MEL-2 melanoma; 101% in the assay with EKVX NSCLC; 86.7% in the assay with SN12C renal; 61.1% with UO-31 renal; 104% in the assay with TK-10 renal; 25% in the assay on ACHN renal. Also, the growth with CAKI-1 renal is 5.92% (active); with A498 renal, 97.4%; in the assay on HL-60(TB) leukemia, 96%; in the assay with CCRF-CEM leukemia it was 82.5%; in the assay with MOLT-4 leukemia it was 84.8%; in the assay on SR leukemia, 77.8%. Also, the growth with RPMI-8226 leukemia is 88.6%; in the assay on OVCAR-8 ovarian, 89.3%; in the assay on OVCAR-5 ovarian, 117%; in the assay on OVCAR-4 ovarian, 97.3%; in the assay on SK-OV-3 ovarian, 104%; in the assay with IGROV1 ovarian it was 89.1%. Besides, the growth was 109% with OVCAR-3 ovarian and 103% with HS 578T breast.
In the case of `COc1ccc(/C=C\c2cc(OC)c(OC)c(OC)c2)cc1OCC(=O)Nc1nc2ccc(OC(F)(F)F)cc2s1`, the growth in the assay on SK-MEL-2 melanoma is 15.6%; in the assay with EKVX NSCLC, 77%; with SN12C renal it was 49.7%; in the assay on UO-31 renal it was 25.4%; in the assay on TK-10 renal it was 47%; with ACHN renal, 43.5%. Besides, the growth was 35.2% in the assay on CAKI-1 renal; 30.2% in the assay on A498 renal; 52.3% with HL-60(TB) leukemia; 28.2% in the assay with CCRF-CEM leukemia; 13.2% with MOLT-4 leukemia; 31.5% in the assay with SR leukemia. Besides, the growth in the assay on RPMI-8226 leukemia was 22.8%; with OVCAR-8 ovarian, 43.2%; in the assay with OVCAR-5 ovarian, 112%; with OVCAR-4 ovarian, 64.4%; in the assay on SK-OV-3 ovarian, 48.4%; with IGROV1 ovarian, 30.3%. For the same molecule, the growth in the assay on OVCAR-3 ovarian is -30.7% (active); in the assay with HS 578T breast, 12.5%.
On to `COC1CC2c3ccccc3C1C(C)=[N+]2C` (stereo not given), for which the growth in the assay on SK-MEL-2 melanoma was 91.8%; with EKVX NSCLC, 97.4%; in the assay with SN12C renal, 94.1%; in the assay on UO-31 renal it was 94%; in the assay on TK-10 renal, 98.8%; with ACHN renal, 99.3%. Also, the growth was 69.3% in the assay on CAKI-1 renal; 80.8% with A498 renal; 113% in the assay with HL-60(TB) leukemia; 76.7% in the assay on CCRF-CEM leukemia; 101% with MOLT-4 leukemia; 105% in the assay with SR leukemia. The growth was 75.3% with RPMI-8226 leukemia; 96.6% with OVCAR-8 ovarian; 93.8% in the assay on OVCAR-5 ovarian; 83.7% in the assay with OVCAR-4 ovarian; 105% with SK-OV-3 ovarian; 92.5% in the assay with IGROV1 ovarian. Further, the values for the growth in the assay with OVCAR-3 ovarian and in the assay with HS 578T breast were 102% and 105%, respectively.
Consider `C=CCc1cc2c(cc1OCC)OCO2`, for which the growth is 104% in the assay with SK-MEL-2 melanoma; 91.1% in the assay on EKVX NSCLC; 98.8% in the assay with SN12C renal; 95.4% in the assay with UO-31 renal; 92% with TK-10 renal; 111% with ACHN renal. Also, the growth with CAKI-1 renal was 102%; in the assay on A498 renal it was 91.3%; in the assay on HL-60(TB) leukemia, 98.1%; in the assay with CCRF-CEM leukemia it was 106%; in the assay on MOLT-4 leukemia, 113%; in the assay with SR leukemia it was 126%. Moreover, the growth in the assay on RPMI-8226 leukemia is 112%; in the assay with OVCAR-8 ovarian it was 103%; in the assay with OVCAR-5 ovarian it was 95.7%; in the assay on OVCAR-4 ovarian it was 108%; in the assay with SK-OV-3 ovarian, 80.3%; in the assay with IGROV1 ovarian it was 121%. Besides, the figures for the growth in the assay on OVCAR-3 ovarian and with HS 578T breast were 107% and 93.2%, respectively.
For the molecule `CCCCCCCCCCCCCCCCCC1OC[C@H](COC(=O)O[C@@H](C(=O)O[C@H]2C[C@@]3(O)[C@@H](OC(=O)c4ccccc4)[C@@H]4[C@]5(OC(C)=O)CO[C@@H]5C[C@H](O)[C@@]4(C)C(=O)[C@H](OC(C)=O)C(=C2C)C3(C)C)[C@@H](NC(=O)c2ccccc2)c2ccccc2)O1` (stereo not given in full), the growth with SK-MEL-2 melanoma is 75%; in the assay on EKVX NSCLC it was 93.7%; with SN12C renal it was 56.8%; in the assay on UO-31 renal, 98.1%; with TK-10 renal, 99.8%; in the assay with ACHN renal, 96.2%. Moreover, the growth with CAKI-1 renal was 81%; in the assay with A498 renal, 72%; in the assay with HL-60(TB) leukemia it was 23.3%; in the assay with CCRF-CEM leukemia, 44.8%; with MOLT-4 leukemia it was 55.1%; in the assay on SR leukemia it was 44.9%. For the same molecule, the growth in the assay with RPMI-8226 leukemia was 17.5%; with OVCAR-8 ovarian it was 61.5%; with OVCAR-5 ovarian it was 41.5%; in the assay with OVCAR-4 ovarian it was 75.5%; with SK-OV-3 ovarian, 62.8%; in the assay with IGROV1 ovarian it was 42.9%. For the same molecule, the growth with OVCAR-3 ovarian was 31.9%; with HS 578T breast, 60.7%.
